Screens as filed in PubChem BioAssay.
Giardia FBPA inh: inhibitors of Giardia lamblia fructose-1,6-bisphosphate aldolase | AID 2451 | purified Giardia FBPA | A8B2U2 | 290,000 tested, 0.71% active | Potency, µM (highest dose often 59.6 µM), for the others: at the highest dose activity, negative = inhibition, actives largely listed as inhibitors; note: potency is the fitted concentration of half-maximal effect; nearly all actives have a fitted effect of over 55% in size
Target sequence (A8B2U2 whole entry, looked up): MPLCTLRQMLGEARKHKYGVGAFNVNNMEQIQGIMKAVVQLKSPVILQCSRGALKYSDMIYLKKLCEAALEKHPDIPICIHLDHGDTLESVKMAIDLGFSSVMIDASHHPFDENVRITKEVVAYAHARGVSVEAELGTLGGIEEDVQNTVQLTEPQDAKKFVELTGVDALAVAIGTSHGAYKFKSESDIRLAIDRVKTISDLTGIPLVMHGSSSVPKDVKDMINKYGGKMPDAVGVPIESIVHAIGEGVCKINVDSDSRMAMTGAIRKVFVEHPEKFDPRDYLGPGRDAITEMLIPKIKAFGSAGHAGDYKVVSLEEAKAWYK
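Giardia FBPA (40 nM reagent) was preincubated 10 min at RT with compound (up to 57.5 uM final), then substrate plus GAPDH/TPI/NAD/arsenate coupling system with diaphorase/resazurin was added; resorufin fluorescence (525/598 nm) was read after 20 min.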
LASV entry inh: Lassa virus entry inhibition; Potency, µM (titrated, usually from 37.9 µM), inactives show top-dose activity change, negative = inhibition, most hits filed as inhibitors; 300,000 tested, 1.2% active; AID 540256; Lassa virus pseudotype entry inhibition, cell reporter; calls by dose curve; tested in HEK293 cells; note: potency is the fitted concentration of half-maximal effect; nearly all actives have a fitted effect of over 50% in size
Marburg entry inh: inhibitors of Marburg virus binding or cell entry; Marburg virus pseudotyped entry inhibition, cell reporter; Potency, µM (top dose mostly 37.8 µM), without a hit: top-dose activity change, negative = inhibition, actives largely listed as inhibitors; 300,000 tested, 1.8% active; AID 540276; calls by dose curve; tested in HEK293 cells; note: potency is the fitted concentration of half-maximal effect
HCV inhibitor: HCV inhibition; 340,000 tested, 3.4% active; Potency, µM (highest dose often 41.8 µM), inactives show top-dose activity change, negative = inhibition, usual class: inhibitors; Huh7.5.1 HCVcc-Cre infection, luciferase reporter, 44 h; note: potency is the fitted concentration of half-maximal effect
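A cell-based infection assay in which seeded cells (1,000 per well) receive test compound after 4 h, are inoculated with HCVcc-Cre at approximately 0.5 moi, and are incubated 44 h before luminescence detection.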
HCMV antiviral: human cytomegalovirus inhibition | activity change, negative = inhibition, % at 57.5 µM | HFF cells, HCMV-luciferase reporter, 72 h; hits give low values | 410,000 tested, 4.5% active | AID 1259415; in the data active = activity change below about -60%; inconclusive = no clear call, values can overlap the other calls; inactive = above about -39%
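After 16 h attachment at 37C, HFF cells received test compound and HCMV-luciferase (1 PFU/cell); reporter luminescence read 72 h later, data normalized against buffer-only and known inhibitor Salinomycin.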
FMDV inh: antivirals against foot and mouth disease virus; FMDV antiviral cell-based qHTS; Potency, µM (top dose mostly 57.9 µM), for the others: at the top dose activity change, negative = inhibition, usual class: inhibitors; 410,000 tested, 1.2% active; AID 1159524; calls by dose curve; tested in HEK293T cells; note: read-out not given here; potency is the fitted concentration of half-maximal effect; nearly all actives have a fitted effect of over 45% in size
An asterisk follows results filed as active; [ ] = dose if it differs, or a comment. Compounds with a hit are over-represented: about 8.3% of the library has one in this group of screens. Unless noted, calls come from the whole dose curve; as a rule, active = well fitted curve in the direction sought with a large enough effect; inconclusive = small, poorly fitted or top-dose-only effect, or another doubt; inactive = no such curve, though single readings can be large; an effect the other way counts as inactive or inconclusive. % is set by controls: 0 for no effect and ±100 for the full control effect.

O=C(Nc1ccc(CN2CCOCC2)cc1)c1ccc(-c2ccc(Br)cc2)o1 was read as Giardia FBPA inh 3%, LASV entry inh inconclusive, Marburg entry inh inconclusive, HCV inhibitor 8.9µM*, HCMV antiviral inconclusive and FMDV inh inconclusive.
`O=C(COc1ccc(S(=O)(=O)N2CCOCC2)cc1Cl)NC1CC1` gave Giardia FBPA inh -9%, LASV entry inh 11%, Marburg entry inh 8%[46.1 µM], HCV inhibitor 14%, HCMV antiviral -10 and FMDV inh -12%.
`Cc1cccn2c(=O)c(/C=C(\C#N)c3nc4ccccc4n3C)c(Oc3ccc(Br)cc3)nc12` gave LASV entry inh -1%[46.1 µM], Marburg entry inh 17%[46.1 µM], HCMV antiviral -12 and FMDV inh -20%.
`CN(C)c1cc[n+](CC(=O)c2ccc(-c3ccccc3)cc2)cc1` gave Giardia FBPA inh -2%, LASV entry inh inconclusive, Marburg entry inh inconclusive, HCV inhibitor inconclusive, HCMV antiviral -95* and FMDV inh inconclusive.
Screening CCOc1ccc(-c2cc(C(=O)Nc3ccc(C)c(NS(C)(=O)=O)c3)[nH]n2)c(C)c1 returned HCMV antiviral -91* and FMDV inh inconclusive.
For Cc1ccc(-c2csc(N(CCCN3CCOCC3)C(=O)c3ccco3)n2)cc1 the results were Giardia FBPA inh -20%, LASV entry inh inconclusive, Marburg entry inh inconclusive, HCV inhibitor 11µM* and HCMV antiviral -6.
COc1ccc(CCNC(=O)c2cnc3ccc(C)cn3c2=O)cc1OC was read as Marburg entry inh 2%[46.1 µM], HCMV antiviral 6 and FMDV inh -24%.
For CCOc1ccc(CCNC(=O)c2ccc(CNS(=O)(=O)c3ccccc3)cc2)cc1OCC the results were Giardia FBPA inh 8%, LASV entry inh -16%, Marburg entry inh inconclusive, HCV inhibitor inconclusive, HCMV antiviral -72* and FMDV inh 28µM*.
Screening O=C(C=Cc1ccc2c(c1)OCO2)c1ccc(F)cc1 returned Marburg entry inh -9%[14.2 µM].
COc1ccc(C2c3c(ncn(CCCN4CCOCC4)c3=N)Oc3ccc4ccccc4c32)cc1OC (centres undefined) was read as Giardia FBPA inh 3%, HCV inhibitor 22µM*, HCMV antiviral -12 and FMDV inh -16%.
`Cc1cc(N(CCCl)CCCl)ccc1/C=N/N=C(\N)c1cnccn1` gave LASV entry inh inconclusive, Marburg entry inh 2.2µM*, HCV inhibitor inconclusive, HCMV antiviral -16 and FMDV inh 19%.
CCN1C(=O)NC(=O)/C(=C\c2cn(CC(=O)N3CCCC3)c3ccccc23)C1=O was read as Giardia FBPA inh -5%, LASV entry inh 9%, Marburg entry inh 2%[46.1 µM], HCV inhibitor 6%, HCMV antiviral -26 and FMDV inh -9%.
Screening O=C(CCCN1C(=O)/C(=C/c2ccccc2OC(F)F)SC1=S)Nc1cccnc1 returned LASV entry inh inconclusive, Marburg entry inh inconclusive, HCV inhibitor 11µM*, HCMV antiviral -65* and FMDV inh inconclusive.
CCC(C(=O)NCc1ccc2c(c1)CCN2C(=O)c1ccc(F)cc1)c1ccccc1 (centres undefined) was read as LASV entry inh inconclusive, HCMV antiviral 11 and FMDV inh 10%.
For COCCCNC(=O)C(=O)NCC(c1ccc2c(c1)OCO2)N1CCOCC1 (centres undefined) the results were LASV entry inh 9%[46.1 µM], HCMV antiviral -113* and FMDV inh 0%.
Screening COc1ccc(C2CC(c3ccccc3)=NN2S(=O)(=O)c2ccc(C)cc2)c(OC)c1 (centres undefined) returned Giardia FBPA inh -2%, LASV entry inh inconclusive, Marburg entry inh inconclusive, HCV inhibitor inconclusive, HCMV antiviral -63* and FMDV inh 60%.
`COc1ccc(CCn2c(SCC(=O)Nc3cc(C)on3)nc3ccccc3c2=O)cc1OC` gave Giardia FBPA inh 0%, LASV entry inh 3%, Marburg entry inh 10%, HCV inhibitor 14%, HCMV antiviral 19 and FMDV inh inconclusive.
COc1ccc(CNC(=O)c2nc(SCc3ccc(C)cc3)ncc2Cl)cc1 was read as LASV entry inh inconclusive, Marburg entry inh 15%[46.1 µM], HCMV antiviral -70* and FMDV inh -18%.
For O=c1oc2ccccc2c(Cl)c1CN1CCCCC1 the results were Giardia FBPA inh 3%, HCV inhibitor inconclusive, HCMV antiviral -64* and FMDV inh inconclusive.
COC(=O)[C@H](Cc1ccccc1)N1C[C@@H](N2CCC[C@H]2C)CS1(=O)=O was read as HCMV antiviral 6.
`CCOc1ccccc1N(C)C(=O)c1cc2c(=O)n(CC)c3ccccc3c2s1` gave Giardia FBPA inh -4%, HCV inhibitor 2µM*, HCMV antiviral -1 and FMDV inh 0%.
Screening COc1cc([C@@H]2c3cc4c(cc3[C@@H](O[C@@H]3O[C@H]5CO[C@@H](C)O[C@@H]5[C@@H](O)[C@H]3O)[C@@H]3COC(=O)[C@@H]23)OCO4)cc(OC)c1O returned Giardia FBPA inh 9% and FMDV inh -16%.
CC(C)ON(CC(=O)NO)S(=O)(=O)c1ccc(-c2ccccc2)cc1 was read as Giardia FBPA inh 19% and FMDV inh -22%.
For O=C1CCCc2ccccc2N1Cc1c(Cl)cccc1Cl the results were Giardia FBPA inh -1%, LASV entry inh -14%, Marburg entry inh -7%, HCV inhibitor -19%, HCMV antiviral -21 and FMDV inh 0%.
`Cc1ccc(S(=O)(=O)c2nc(S(=O)(=O)c3ccccc3)sc2N2CCN(C)CC2)cc1` gave Giardia FBPA inh -15%, HCV inhibitor -10%, HCMV antiviral -99* and FMDV inh 9%.
Cc1nn(S(=O)(=O)c2ccc(C(C)(C)C)cc2)c(C)c1S(=O)(=O)N1CCCCCC1 was read as LASV entry inh 9%[46.1 µM], HCMV antiviral -8 and FMDV inh 0%.
Screening CC(C)(C)OC(=O)N1CCC[C@@H]1C(O)(c1ccccc1)c1ccccc1 returned Marburg entry inh -13%[14.2 µM].
For CN(Cc1ccc(Cl)cc1)C(=O)c1ccc(S(=O)(=O)NCc2ccco2)cc1 the results were HCV inhibitor -27%, HCMV antiviral -37 and FMDV inh 26%.
Screening Cc1ccc(C)c(N2CCN(C(=O)CN3C(=O)CSc4c3c(C)nn4-c3ccccc3)CC2)c1 returned LASV entry inh 11%[46.1 µM], HCMV antiviral -9 and FMDV inh 35µM*.
COCc1c(C(=O)N2CCN(c3ccccc3)CC2)cnn1-c1nccc(-c2ccco2)n1 was read as FMDV inh 1%.
`COc1ccc(OC)c2sc(N(Cc3cccnc3)C(=O)c3ccco3)nc12` gave LASV entry inh 13%[46.1 µM], HCMV antiviral active and FMDV inh -22%.
